# Reference: PubChem BioAssay (Tox21)
# Activity calls are given as the source filed them. Calls come from the whole dose curve; as a rule, active = well fitted curve in the direction sought with a large enough effect in the signal ratio in the repeat runs (not every such curve was filed as active); inconclusive = weak or mixed curves, or effect the other way; inactive = no such curve, though single readings can be large or run the other way; the % refers to the signal ratio.
# Molecular target: Estrogen receptor (Homo sapiens) (UniProt P03372)
# Assay: qHTS assay to identify small molecule antagonists of the estrogen receptor alpha (ER-alpha) signaling pathway (AID 743069)
# Conditions: HEK293 ER-alpha-UAS-bla, beta-lactamase ratio, antagonist mode; series mostly up to 69.4 µM; activity, negative = inhibition: at the top concentration
# From the text: National Center for Advancing Translational Sciences [NCATS]
# NIH Chemical Genomics Center [NCGC]
# U.S. Environmental Protection Agency [EPA]
# National Institutes of Environmental Health Sciences [NIEHS]
# National Toxicology Program [NTP]
# U.S. Food and Drug Administration [FDA]
# Estrogen receptor (ER), a nuclear hormone receptor, plays an important role in development, metabolic homeostasis and reproduction. Two subtypes of ER, ER-alpha and ER-beta have similar expression patterns with some uniqueness in both types. Endocrine disrupting chemicals (EDCs) and their interactions with steroid hormone receptors like ER causes disruption of normal endocrine function. To identify the compounds that inhibit ER signaling, an ER-alpha-UAS-bla GripTiteTM cell line (Invitrogen, Carlsbad, CA, USA) containing a beta-lactamase reporter gene under the control of an Upstream Activator Sequence (UAS) stably integrated into HEK293 cells was used to screen the Tox21 10K compound library.
# Tox21 Assay Protocol Summary:
# ER-alpha-bla cells were cultured in assay medium containing 2% charcoal stripped FBS overnight in the culture flasks before the assay was performed. The cells were dispensed at 5,000 cells/5 uL of assay medium per well into black wall/clear-bottom 1536-well plates using a Multidrop Combi (ThermoFisher Scientific, Waltham, MA) dispenser. After the assay plates were incubated at a 37C and 5% CO2 for 4 hr, 23 nL of compounds dissolved in DMSO, positive controls or DMSO only was transferred to the assay plate by a Pintool station (Kalypsys, San Diego, CA), followed by addition of 1 uL of 17beta-estradiol in assay medium using a Flying Reagent Dispenser (Aurora Discovery, San Diego, CA). The plates were incubated at 37C and 5% CO2 for 18 hr. Then 1 uL of LiveBLAzerTM B/G FRET substrate was added using a Flying Reagent Dispenser, the plates were incubated at room temperature for 2 hours, and fluorescence intensity was measured by an Envision plate reader (PerkinElmer, Shelton, CT).
# % is set by controls: 0 for no effect and ±100 for the full control effect; potency is the fitted concentration of half-maximal effect.
# Sequence of Estrogen receptor (Homo sapiens) (P03372 whole entry, looked up): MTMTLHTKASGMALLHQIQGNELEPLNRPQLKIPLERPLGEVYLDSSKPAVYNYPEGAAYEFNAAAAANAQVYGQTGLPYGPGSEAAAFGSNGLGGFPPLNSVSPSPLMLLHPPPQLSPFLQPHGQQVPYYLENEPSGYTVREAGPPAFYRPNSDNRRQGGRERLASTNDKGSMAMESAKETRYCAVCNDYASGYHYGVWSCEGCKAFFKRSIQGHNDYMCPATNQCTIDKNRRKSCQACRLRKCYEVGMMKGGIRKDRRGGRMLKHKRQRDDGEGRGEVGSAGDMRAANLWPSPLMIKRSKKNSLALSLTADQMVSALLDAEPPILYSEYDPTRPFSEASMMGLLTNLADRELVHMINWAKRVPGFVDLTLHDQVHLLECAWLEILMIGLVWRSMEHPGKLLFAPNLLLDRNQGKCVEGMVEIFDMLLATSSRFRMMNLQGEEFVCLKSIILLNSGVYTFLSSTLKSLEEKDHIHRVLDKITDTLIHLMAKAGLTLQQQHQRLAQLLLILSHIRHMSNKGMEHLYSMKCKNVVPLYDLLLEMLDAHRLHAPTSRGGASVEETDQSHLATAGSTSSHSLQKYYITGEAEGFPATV
Compound,"activity, negative = inhibition",Potency
OC[C@@H](O)[C@H]1O[C@@H]2O[C@@H](C(Cl)(Cl)Cl)O[C@@H]2[C@H]1O,-1.3% (inactive),
CNC(=O)Oc1ccccc1C(=O)Nc1ccccc1,-2.23% (inactive),
NC(=O)CN1CC(O)CC1=O (stereo not given),6.12% (inactive),
CNC(C)C(O)c1ccc(O)cc1 (stereo not given),,inactive
CCC/C=C/C=C/C(=O)O[C@H]1/C(=C/C(=O)OC)C[C@H]2C[C@H]([C@@H](C)O)OC(=O)C[C@H](O)C[C@@H]3C[C@H](OC(C)=O)C(C)(C)[C@](O)(C[C@@H]4C/C(=C/C(=O)OC)C[C@H](/C=C/C(C)(C)[C@]1(O)O2)O4)O3,-25.8% (inactive),
O=C1Nc2ccc(Cl)cc2C(c2ccccc2Cl)=NC1O (stereo not given),11.1% (inactive),
C=CCC1(C(C)CCC)C(=O)N=C(S)NC1=O (stereo not given),4.13% (inactive),
O=P(O)(O)C(Cl)(Cl)P(=O)(O)O,-2% (inactive),
C[C@H]1CC[C@]2(NC1)O[C@H]1C[C@H]3[C@@H]4CC[C@H]5C[C@@H](O)CC[C@]5(C)[C@H]4CC[C@]3(C)[C@H]1[C@@H]2C,21.9% (inactive),
CC(N)Cc1ccc(O)cc1 (stereo not given),3.4% (inactive),
COc1ccc(C(c2ccc(OC)cc2)C(Cl)(Cl)Cl)cc1,,43.4 µM [inconclusive] (active)
CNC1(c2ccccc2Cl)CCCCC1=O (stereo not given),,inactive
c1ccc(C2(c3ccccc3)CC2C2=NCCN2)cc1 (stereo not given),-21.3% (inactive),
C[N+]1([O-])[C@@H]2CC[C@H]1CC(OC(=O)C(CO)c1ccccc1)C2 (stereo not given in full),,inactive
CC(=O)[C@H]1CC[C@H]2[C@@H]3CC[C@@H]4C[C@H](O)CC[C@]4(C)[C@H]3CC[C@]12C,10.4% (inactive),
C[C@H]1[C@H]2Cc3ccc(O)cc3[C@]1(C)CCN2CCc1ccccc1,-7.62% (inactive),
ClC1=C(Cl)[C@]2(Cl)[C@@H]3[C@@H](Cl)[C@H]4O[C@H]4[C@@H]3C1(Cl)C2(Cl)Cl,-20.3% (inactive),
O=C1CCO1,-1.6% (inactive),
C1CN(P2(N3CC3)=NP(N3CC3)(N3CC3)=NP(N3CC3)(N3CC3)=N2)CCO1 (stereo not given),-10.3% (inactive),
CNC(=O)OCC[N+](C)(C)C,1.59% (inactive),

Compound,"activity, negative = inhibition",Potency
CCCSc1cc(OC)c(CCN)cc1OC,8.19% [at 79.1 µM] (inactive),
CCCC(=O)OC(C(Cl)(Cl)Cl)P(=O)(OC)OC (stereo not given),-32.6% (inactive),
CCNC1(c2cccs2)CCCCC1=O (stereo not given),-5.05% [at 32.6 µM] (inactive),
CCCCCN(C)CCC(O)(P(=O)(O)O)P(=O)(O)O,1.99% (inactive),
CN1[C@@H]2CC[C@H]1CC(OC1c3ccccc3CCc3ccccc31)C2 (stereo not given in full),8.93% [at 32.6 µM] (inactive),
CN1c2ccccc2C(NCCCCCCC(=O)O)c2ccc(Cl)cc2S1(=O)=O (stereo not given),12.6% (inactive),
CC(C)C[C@H]1C(=O)N2CCC[C@H]2[C@]2(O)O[C@](NC(=O)[C@@H]3C[C@@H]4c5cccc6[nH]cc(c56)C[C@H]4N(C)C3)(C(C)C)C(=O)N12,-14.7% (inactive),
CCCN1CCC[C@H](c2cccc(O)c2)C1,18.8% (inactive),
S=C(S)N1CCNCC1,4.26% (inactive),
C/C=C(\CC)C(=O)NC(N)=O,-1.61% (inactive),
O=C(CS(=O)C(c1ccccc1)c1ccccc1)NO (stereo not given),-3.01% (inactive),
F/C(COc1ccc2c(c1)[nH]c1ccccc12)=C1/CN2CCC1CC2,,19 µM [inhibitor] (active)
CCCCCCCCCC(=O)O[C@H]1CC[C@H]2[C@@H]3CCC4=CC(=O)CC[C@]4(C)[C@H]3CC[C@]12C,13.8% (inactive),
CN[C@H]1C[C@@H](N)[C@H](O)[C@@H](O[C@@H]2O[C@H](CO)[C@H](O)[C@@H]3OC4(O[C@H]23)O[C@H](C(N)CO)[C@H](O)[C@H](O)[C@H]4O)[C@@H]1O (stereo not given in full),,inactive
CN(C)[C@H](Cc1ccccc1)c1ccccc1,7.71% (inactive),
O=C(NC(=O)c1c(F)cccc1F)Nc1ccc(Cl)c(Oc2ncc(C(F)(F)F)cc2Cl)c1,-1.96% (inactive),
Clc1ccc2c(c1)C(c1ccccc1)=NCc1nncn1-2,-10.6% (inactive),
CN[C@]1(c2ccccc2Cl)CCCCC1=O,-13.9% (inactive),
COc1ccc2c3c1O[C@H]1C(=O)CC[C@H]4[C@@H](C2)N(C)CC[C@]314,13.8% (inactive),
CC(=O)OCC(=O)[C@H]1CC[C@H]2[C@@H]3CC[C@H]4C[C@H](O)CC[C@]4(C)[C@H]3C(=O)C[C@]12C,-0.892% [at 32.6 µM] (inactive),
